# Laboratory results published in PMC7862700, “An all-to-all approach to the identification of sequence-specific readers for epigenetic DNA modifications on cytosine”.
# Experiments:
# Test in all cases: DAPPL (digital affinity profiling via proximity ligation, sequencing); 10 mM Tris-HCl pH 7.5, 50 mM NaCl, 1 mM DTT, 4% glycerol, room temperature, 30 min; GST-TFs on glutathione beads, 16-mer random dsDNA library, 0.1% formaldehyde crosslink after washing; high values mean tight binding
# Conditions in all cases: protein: recombinant; tags: N-terminal GST; dsDNA, one strand shown
# FLI1 = molecular target: T1, FLI1 (Homo sapiens, UniProt Q01543 1-452)
# T1 sequence: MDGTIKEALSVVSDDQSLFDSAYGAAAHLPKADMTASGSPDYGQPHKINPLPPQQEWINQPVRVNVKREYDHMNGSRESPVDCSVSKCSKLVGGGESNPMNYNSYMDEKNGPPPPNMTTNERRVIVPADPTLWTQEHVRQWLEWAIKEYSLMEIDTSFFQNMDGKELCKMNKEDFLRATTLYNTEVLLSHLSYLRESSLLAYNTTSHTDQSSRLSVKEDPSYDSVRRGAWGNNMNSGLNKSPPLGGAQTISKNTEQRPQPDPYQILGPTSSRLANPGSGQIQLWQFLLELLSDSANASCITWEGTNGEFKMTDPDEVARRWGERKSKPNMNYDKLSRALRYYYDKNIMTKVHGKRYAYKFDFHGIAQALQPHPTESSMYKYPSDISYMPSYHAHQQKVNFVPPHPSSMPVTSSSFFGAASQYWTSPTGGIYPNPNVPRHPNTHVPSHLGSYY
# Outline: (§1)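 In yeast, human transcription factors were expressed with a GST fusion, then pulled down on glutathione beads and given DNA barcodes. Pooled with a tag-only sample, they were exposed to 200 nmole of a 16-mer random double-stranded DNA library (Tris/NaCl/DTT/glycerol buffer, room temperature, 30 min), washed, crosslinked with 0.1% formaldehyde, proximity-ligated using BsaI/T4 ligase for 1 h at 37 °C, PCR-amplified and read on an Illumina NextSeq500. Each hexamer's frequency of reads for a factor, divided by the matching frequency for the tag-only sample, gives the binding signal.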
# GABPA = molecular target: T2, GABPA (Homo sapiens, UniProt Q06546 1-454)
# T2 sequence: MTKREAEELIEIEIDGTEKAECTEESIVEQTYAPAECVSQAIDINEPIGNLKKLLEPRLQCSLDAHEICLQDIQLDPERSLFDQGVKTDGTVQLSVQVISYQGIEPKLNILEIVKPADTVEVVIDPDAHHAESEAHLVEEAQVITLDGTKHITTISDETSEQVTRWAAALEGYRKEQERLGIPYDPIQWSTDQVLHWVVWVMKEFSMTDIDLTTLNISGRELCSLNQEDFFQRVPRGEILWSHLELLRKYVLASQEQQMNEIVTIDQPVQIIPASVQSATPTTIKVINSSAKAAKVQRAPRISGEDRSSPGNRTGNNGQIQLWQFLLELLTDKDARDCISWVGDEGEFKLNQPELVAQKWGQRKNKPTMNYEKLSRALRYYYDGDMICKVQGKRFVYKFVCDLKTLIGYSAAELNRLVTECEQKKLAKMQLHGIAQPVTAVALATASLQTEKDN
# Outline: as §1
# EHF = molecular target: T3, EHF (Homo sapiens, UniProt Q9NZC4 1-300)
# T3 sequence: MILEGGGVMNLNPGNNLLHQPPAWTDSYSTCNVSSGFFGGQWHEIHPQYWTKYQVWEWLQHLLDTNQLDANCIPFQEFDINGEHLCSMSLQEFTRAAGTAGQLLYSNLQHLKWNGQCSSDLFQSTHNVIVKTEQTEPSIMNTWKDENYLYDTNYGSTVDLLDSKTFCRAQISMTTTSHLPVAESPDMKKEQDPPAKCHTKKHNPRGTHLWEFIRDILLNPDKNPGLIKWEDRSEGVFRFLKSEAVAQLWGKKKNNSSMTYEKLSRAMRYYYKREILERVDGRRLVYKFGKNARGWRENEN
# Outline: as §1
# ELK3 = molecular target: T4, ELK3 (Homo sapiens, UniProt P41970 1-407)
# T4 sequence: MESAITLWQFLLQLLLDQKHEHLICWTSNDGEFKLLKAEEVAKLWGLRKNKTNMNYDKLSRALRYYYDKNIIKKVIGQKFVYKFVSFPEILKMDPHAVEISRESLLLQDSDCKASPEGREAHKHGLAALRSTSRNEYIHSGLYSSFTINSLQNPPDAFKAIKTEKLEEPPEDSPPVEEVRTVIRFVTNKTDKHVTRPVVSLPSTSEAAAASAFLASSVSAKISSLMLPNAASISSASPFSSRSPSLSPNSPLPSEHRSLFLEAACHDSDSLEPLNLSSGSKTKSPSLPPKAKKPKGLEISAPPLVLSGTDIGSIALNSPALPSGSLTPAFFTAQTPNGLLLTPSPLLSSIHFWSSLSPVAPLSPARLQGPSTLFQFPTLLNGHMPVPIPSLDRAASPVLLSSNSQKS
# Outline: as §1
# ELF4 = ELF4 (Homo sapiens, UniProt Q99607 1-663)
# Outline: as §1
# ELF3 = molecular target: T5, ELF3 (Homo sapiens, UniProt P78545 1-371)
# T5 sequence: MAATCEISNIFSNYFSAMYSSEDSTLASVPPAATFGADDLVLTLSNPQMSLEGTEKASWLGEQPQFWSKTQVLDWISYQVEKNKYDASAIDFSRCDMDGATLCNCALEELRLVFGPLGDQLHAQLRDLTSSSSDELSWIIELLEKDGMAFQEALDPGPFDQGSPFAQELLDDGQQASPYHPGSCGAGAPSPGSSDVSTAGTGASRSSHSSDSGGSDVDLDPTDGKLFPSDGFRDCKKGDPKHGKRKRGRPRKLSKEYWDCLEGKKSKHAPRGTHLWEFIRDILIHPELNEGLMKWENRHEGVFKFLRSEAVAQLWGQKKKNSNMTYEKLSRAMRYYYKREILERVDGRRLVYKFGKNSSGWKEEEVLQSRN
# Outline: as §1
# ETV1 = ETV1 (Homo sapiens, UniProt P50549 1-477)
# Outline: as §1
# ETV3L = molecular target: T6, ETV3L (Homo sapiens, UniProt Q6ZN32 1-361)
# T6 sequence: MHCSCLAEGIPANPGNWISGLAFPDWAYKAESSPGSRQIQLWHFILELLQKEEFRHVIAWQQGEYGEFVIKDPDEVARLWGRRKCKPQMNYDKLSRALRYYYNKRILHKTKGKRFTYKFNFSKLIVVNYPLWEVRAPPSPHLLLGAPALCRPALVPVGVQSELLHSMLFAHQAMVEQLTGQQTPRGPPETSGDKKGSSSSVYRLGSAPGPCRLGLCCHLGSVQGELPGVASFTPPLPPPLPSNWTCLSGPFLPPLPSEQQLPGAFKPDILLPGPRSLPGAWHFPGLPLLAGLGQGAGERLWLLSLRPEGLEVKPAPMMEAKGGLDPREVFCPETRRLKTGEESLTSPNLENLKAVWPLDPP
# Outline: as §1
# ETS2 = molecular target: T7, ETS2 (Homo sapiens, UniProt P15036 1-469)
# T7 sequence: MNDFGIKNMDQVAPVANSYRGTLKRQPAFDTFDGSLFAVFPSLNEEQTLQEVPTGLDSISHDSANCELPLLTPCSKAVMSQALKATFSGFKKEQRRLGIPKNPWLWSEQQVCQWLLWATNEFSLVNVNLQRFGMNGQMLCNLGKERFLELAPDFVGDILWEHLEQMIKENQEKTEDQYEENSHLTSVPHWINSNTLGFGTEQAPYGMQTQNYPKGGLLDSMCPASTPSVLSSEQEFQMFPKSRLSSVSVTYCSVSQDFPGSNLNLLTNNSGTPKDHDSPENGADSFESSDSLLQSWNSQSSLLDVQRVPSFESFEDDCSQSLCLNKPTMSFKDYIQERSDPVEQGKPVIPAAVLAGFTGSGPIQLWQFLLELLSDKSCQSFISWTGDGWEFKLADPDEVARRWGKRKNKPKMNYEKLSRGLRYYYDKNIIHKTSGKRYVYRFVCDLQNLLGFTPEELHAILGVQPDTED
# Outline: as §1
# SPDEF = molecular target: T8, SPDEF (Homo sapiens, UniProt O95238 1-335)
# T8 sequence: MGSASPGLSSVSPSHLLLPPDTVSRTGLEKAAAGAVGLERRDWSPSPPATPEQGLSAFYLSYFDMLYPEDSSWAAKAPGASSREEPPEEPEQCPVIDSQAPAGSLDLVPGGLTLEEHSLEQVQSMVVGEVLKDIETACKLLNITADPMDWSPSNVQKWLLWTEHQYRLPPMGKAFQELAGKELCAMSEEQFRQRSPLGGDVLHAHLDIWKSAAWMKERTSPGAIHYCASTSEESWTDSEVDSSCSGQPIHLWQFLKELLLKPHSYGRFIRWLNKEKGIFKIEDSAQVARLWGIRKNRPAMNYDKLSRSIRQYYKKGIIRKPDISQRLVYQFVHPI
# Outline: as §1
# ELF5 = molecular target: T9, ELF5 (Homo sapiens, UniProt Q9UKW6-2 1-255)
# T9 sequence: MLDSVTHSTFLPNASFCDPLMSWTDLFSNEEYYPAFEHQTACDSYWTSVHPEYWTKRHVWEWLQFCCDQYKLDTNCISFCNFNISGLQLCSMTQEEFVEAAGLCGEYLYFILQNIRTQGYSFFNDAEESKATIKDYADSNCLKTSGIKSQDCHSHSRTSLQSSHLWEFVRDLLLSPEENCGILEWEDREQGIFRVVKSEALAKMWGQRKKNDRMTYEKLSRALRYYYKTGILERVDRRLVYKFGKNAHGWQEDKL
# Outline: as §1
# ETV6 = ETV6 (Homo sapiens, UniProt P41212 1-452)
# Outline: as §1
# ETV1, sequence (P50549 whole entry): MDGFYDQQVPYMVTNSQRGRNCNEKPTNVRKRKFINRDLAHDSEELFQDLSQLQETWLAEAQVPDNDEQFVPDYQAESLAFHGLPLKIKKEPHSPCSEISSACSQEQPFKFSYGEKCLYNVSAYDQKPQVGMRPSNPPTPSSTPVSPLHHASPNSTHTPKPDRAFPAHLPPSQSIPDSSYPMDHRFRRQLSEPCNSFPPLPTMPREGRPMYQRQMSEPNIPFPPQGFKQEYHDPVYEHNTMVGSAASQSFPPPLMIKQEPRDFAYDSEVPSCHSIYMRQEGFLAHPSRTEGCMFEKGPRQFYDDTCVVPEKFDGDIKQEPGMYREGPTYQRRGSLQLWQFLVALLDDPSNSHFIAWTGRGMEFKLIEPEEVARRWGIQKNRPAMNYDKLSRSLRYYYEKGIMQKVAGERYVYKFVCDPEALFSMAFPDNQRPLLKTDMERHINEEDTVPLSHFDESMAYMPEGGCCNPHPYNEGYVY
# ETV6, sequence (P41212 whole entry): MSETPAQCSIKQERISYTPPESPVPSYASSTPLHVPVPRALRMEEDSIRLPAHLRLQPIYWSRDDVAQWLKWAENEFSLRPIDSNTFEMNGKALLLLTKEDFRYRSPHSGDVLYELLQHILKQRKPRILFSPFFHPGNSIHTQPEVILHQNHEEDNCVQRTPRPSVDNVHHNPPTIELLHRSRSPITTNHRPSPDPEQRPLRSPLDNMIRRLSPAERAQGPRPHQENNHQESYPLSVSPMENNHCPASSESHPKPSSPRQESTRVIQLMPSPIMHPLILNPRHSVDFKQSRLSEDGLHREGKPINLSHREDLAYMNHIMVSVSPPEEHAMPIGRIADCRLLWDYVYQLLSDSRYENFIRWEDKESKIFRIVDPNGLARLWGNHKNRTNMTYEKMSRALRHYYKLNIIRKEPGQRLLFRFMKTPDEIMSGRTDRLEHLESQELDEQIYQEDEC
# ELF4, sequence (Q99607 whole entry): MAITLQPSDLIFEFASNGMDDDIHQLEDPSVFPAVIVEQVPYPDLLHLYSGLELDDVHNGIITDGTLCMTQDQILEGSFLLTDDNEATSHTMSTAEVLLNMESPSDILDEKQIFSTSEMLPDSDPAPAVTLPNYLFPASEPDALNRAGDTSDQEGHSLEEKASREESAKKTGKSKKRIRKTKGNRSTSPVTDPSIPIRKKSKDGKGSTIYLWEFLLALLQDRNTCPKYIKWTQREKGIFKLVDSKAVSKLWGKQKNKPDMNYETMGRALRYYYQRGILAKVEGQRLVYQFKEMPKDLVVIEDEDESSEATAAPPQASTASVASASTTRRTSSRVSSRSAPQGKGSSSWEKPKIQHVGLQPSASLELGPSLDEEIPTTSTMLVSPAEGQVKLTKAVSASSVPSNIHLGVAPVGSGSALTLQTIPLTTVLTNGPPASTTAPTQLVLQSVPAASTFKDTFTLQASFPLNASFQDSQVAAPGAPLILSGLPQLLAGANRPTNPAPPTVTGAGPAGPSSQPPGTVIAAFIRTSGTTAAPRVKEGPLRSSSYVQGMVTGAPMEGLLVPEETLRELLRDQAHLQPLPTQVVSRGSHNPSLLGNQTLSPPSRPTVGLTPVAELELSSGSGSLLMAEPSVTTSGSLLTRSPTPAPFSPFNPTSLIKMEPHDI
sequence,measurement,setting,value
GACGAC,binding signal,FLI1,"1.01 fold enrichment (6-mer frequency, TF over GST control)"
same,binding signal,GABPA,"1.05 fold enrichment (6-mer frequency, TF over GST control)"
same,binding signal,EHF,"1.06 fold enrichment (6-mer frequency, TF over GST control)"
same,binding signal,ELK3,"1.03 fold enrichment (6-mer frequency, TF over GST control)"
same,binding signal,ELF4,"1.03 fold enrichment (6-mer frequency, TF over GST control)"
same,binding signal,ELF3,"1.06 fold enrichment (6-mer frequency, TF over GST control)"
same,binding signal,ETV1,"1.02 fold enrichment (6-mer frequency, TF over GST control)"
same,binding signal,ETV3L,"1.03 fold enrichment (6-mer frequency, TF over GST control)"
same,binding signal,ETS2,"1.02 fold enrichment (6-mer frequency, TF over GST control)"
same,binding signal,SPDEF,"1.04 fold enrichment (6-mer frequency, TF over GST control)"
same,binding signal,ELF5,"1.02 fold enrichment (6-mer frequency, TF over GST control)"
same,binding signal,ETV6,"1.08 fold enrichment (6-mer frequency, TF over GST control)"
